According to the supplement of paper PMC10849652:
About 8,800 targets were measured; listed, in parts, are those with a hit and a random draw of the rest. About 0.5% of all pairs of compound and target were hits.

Key:
Test in all cases: log2 fold change, soluble protein after heating vs DMSO (PISA); higher = thermal stabilisation; K562 lysate, 10 uM; active = over 0.2 and 3.5 SD of the protein, either way, in both replicates (recomputed)
[1] = compound: CCCS(=O)(=O)Nc1ccc(F)c(C(=O)c2c[nH]c3ncc(-c4ccc(Cl)cc4)cc23)c1F [vemurafenib]
In short: (§1)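 K562 pellets were dounce-homogenised in PBS pH 7.4 containing 1 mM MgCl2, and the crude extract, at 1 mg/mL protein, was exposed to 10 μM compound for 30 min. Aliquots were heated for 3 min across 48°C-58°C, pooled, brought to 0.5% NP-40 at 4°C and spun at 21,000xg for 90 min, with the supernatant taken as soluble protein. TMTpro 16plex LC-MS/MS with equalised channel sums quantified that protein. Values are log-two fold changes in thermal stability relative to solvent controls, taken from duplicates.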

[2] = compound: CCCS(=O)(=O)Nc1ccc(F)c(C(=O)c2c[nH]c3ncc(Cl)cc23)c1F
In short: as §1

[3] = compound: CCN(CCCOc1ccc2c(Nc3cc(CC(=O)Nc4cccc(F)c4)[nH]n3)ncnc2c1)CCOP(=O)(O)O [barasertib]
In short: as §1

[4] = compound: CC[C@@H]1C(=O)N(C)c2cnc(Nc3ccc(C(=O)NC4CCN(C)CC4)cc3OC)nc2N1C1CCCC1
In short: as §1

[5] = compound: CC[C@@H]1C(=O)N(C)c2cnc(Nc3ccc(C(=O)N[C@H]4CC[C@H](N5CCN(CC6CC6)CC5)CC4)cc3OC)nc2N1C(C)C [volasertib]
In short: as §1

[6] = compound: CCn1c(C(=O)N(C2CC2)C2CC2)cc2c3c(ncn3C)c(Nc3cc(C)n(C)n3)nc21
In short: as §1

[7] = compound: CCn1cc(-c2ccnc3[nH]c(-c4cccc(CN(C)C)c4)cc23)c(-c2ccc(NC(=O)N(C)C)cc2)n1
In short: as §1

[8] = compound: CN1CCC(CNc2ccc3ncc(-c4cccc(OC(F)(F)F)c4)n3n2)CC1
In short: as §1

[9] = compound: CN1CCN(CCOc2cc(OC3CCOCC3)c3c(Nc4c(Cl)ccc5c4OCO5)ncnc3c2)CC1 [saracatinib]
In short: as §1

[10] = compound: CN1CCN(c2nc(C3=C(c4c[nH]c5ccccc45)C(=O)NC3=O)c3ccccc3n2)CC1 [sotrastaurin]
In short: as §1

Measured: log2 fold change

PCBD2 (UniProt Q9H0N5)
inactive: [1] 0.004 | [2] -0.017 | [3] 0.013 | [4] 0.018 | [5] 0.016 | [6] 0.031 | [7] -0.237 | [8] 0.11 | [9] -0.05 | [10] 0.055

PI4K2B (UniProt Q8TCG2)
inactive: [1] -0.003 | [2] -0.006 | [3] 0.023 | [4] 0.07 | [5] -0.032 | [6] -0.062 | [7] 0.081 | [8] 0.121 | [9] -0.009 | [10] 0.132

PUF60 (UniProt Q9UHX1)
inactive: [1] 0.002 | [2] 0.015 | [3] -0.005 | [4] 0.002 | [5] 0.003 | [6] -0.015 | [7] 0.116 | [8] -0.018 | [9] 0 | [10] -0.02

PPP1R12B isoform 6 (UniProt O60237)
inactive: [1] 0.08 | [2] 0.036 | [3] -0.046 | [4] 0.133 | [5] -0.029 | [6] -0.209 | [9] -0.047 | [10] -0.057

PRC1 (UniProt O43663)
inactive: [1] 0.048 | [2] 0.03 | [3] 0.063 | [4] -0.057 | [5] -0.028 | [6] 0 | [7] -0.004 | [8] -0.094 | [9] 0.025 | [10] 0.005

PRPH isoform 2 (UniProt P41219)
UniProt P41219, sequence (P41219 whole entry, looked up): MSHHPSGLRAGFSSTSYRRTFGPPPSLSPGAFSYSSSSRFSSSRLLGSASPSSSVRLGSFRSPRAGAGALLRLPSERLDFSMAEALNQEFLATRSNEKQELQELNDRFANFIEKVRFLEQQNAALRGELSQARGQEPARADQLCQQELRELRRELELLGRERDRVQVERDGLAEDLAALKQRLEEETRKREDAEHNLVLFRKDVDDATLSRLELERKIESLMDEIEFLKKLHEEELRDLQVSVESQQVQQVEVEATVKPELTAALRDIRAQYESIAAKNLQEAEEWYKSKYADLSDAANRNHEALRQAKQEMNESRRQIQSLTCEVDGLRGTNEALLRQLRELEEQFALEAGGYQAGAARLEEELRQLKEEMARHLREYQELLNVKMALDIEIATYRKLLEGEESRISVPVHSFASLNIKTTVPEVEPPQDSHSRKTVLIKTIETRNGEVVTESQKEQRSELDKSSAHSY
inactive: [1] 0.03 | [2] -0.05 | [3] -0.13 | [4] -0.102 | [5] -0.028 | [6] 0.098 | [7] 0.132 | [8] -0.1 | [9] 0.071 | [10] 0.036

PICALM (UniProt H0YEH1)
inactive: [1] 0.05 | [2] -0.094 | [3] -0.018 | [4] -0.008 | [5] -0.011 | [6] -0.014 | [8] 0.248 | [9] 0.056 | [10] 0.126
active: [7] -0.54

PWP2 (UniProt Q15269)
inactive: [1] 0.033 | [2] 0.045 | [3] 0.044 | [4] 0.006 | [5] -0.013 | [6] 0.018 | [7] 0.015 | [8] -0.038 | [9] 0.015 | [10] 0.052

PHF14 (UniProt O94880)
inactive: [1] 0.079 | [2] -0.127 | [3] -0.046 | [4] 0.341 | [5] 0.004 | [6] -0.02 | [9] -0.047

PRKCSH (UniProt P14314)
inactive: [1] 0.01 | [2] -0.009 | [3] -0.009 | [4] 0.007 | [5] 0.04 | [6] 0.025 | [7] 0.007 | [8] -0.003 | [9] 0.011 | [10] 0.018

PDCD10 (UniProt Q9BUL8)
UniProt Q9BUL8, sequence (Q9BUL8 whole entry, looked up): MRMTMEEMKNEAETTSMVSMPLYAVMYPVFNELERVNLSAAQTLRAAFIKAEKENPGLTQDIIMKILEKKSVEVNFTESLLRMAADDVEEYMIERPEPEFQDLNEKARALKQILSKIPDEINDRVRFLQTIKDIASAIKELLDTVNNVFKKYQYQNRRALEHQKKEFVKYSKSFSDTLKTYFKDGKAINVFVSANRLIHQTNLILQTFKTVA
inactive: [1] -0.021 | [2] -0.002 | [3] 0.006 | [4] -0.012 | [5] 0.007 | [6] 0 | [8] 0.029 | [9] 0.016 | [10] 0.04
active: [7] -0.269

PDIA4 (UniProt P13667)
inactive: [1] -0.007 | [2] -0.02 | [3] -0.028 | [4] 0.017 | [5] 0.012 | [6] -0.008 | [7] 0.036 | [8] -0.045 | [9] 0.012 | [10] 0

PRKAR2A (UniProt P13861)
inactive: [1] -0.01 | [2] 0.033 | [3] 0.055 | [4] 0.011 | [5] -0.013 | [6] 0.009 | [7] 0.065 | [9] -0.012 | [10] -0.154
active: [8] -0.26

PRKD2 isoform 3 (UniProt Q9BZL6)
inactive: [1] 0.041 | [2] -0.048 | [3] 0.034 | [5] -0.131 | [6] 0.097 | [7] 0.038 | [8] -0.07 | [9] 0 | [10] 0.085
active: [4] -0.358

PPOX (UniProt P50336)
UniProt P50336, sequence (P50336 whole entry, looked up): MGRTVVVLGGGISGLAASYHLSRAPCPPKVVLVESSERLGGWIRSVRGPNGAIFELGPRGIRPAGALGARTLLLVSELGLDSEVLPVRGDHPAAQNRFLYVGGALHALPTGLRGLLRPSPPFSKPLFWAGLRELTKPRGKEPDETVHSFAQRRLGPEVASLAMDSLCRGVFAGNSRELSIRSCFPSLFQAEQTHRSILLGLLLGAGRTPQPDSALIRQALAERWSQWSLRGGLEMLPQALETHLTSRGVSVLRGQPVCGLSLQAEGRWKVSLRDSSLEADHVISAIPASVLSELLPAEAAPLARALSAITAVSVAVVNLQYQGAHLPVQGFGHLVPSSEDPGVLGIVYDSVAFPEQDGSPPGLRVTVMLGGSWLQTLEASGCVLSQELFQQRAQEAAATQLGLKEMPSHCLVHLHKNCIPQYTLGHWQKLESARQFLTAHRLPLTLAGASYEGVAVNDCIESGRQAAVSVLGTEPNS
inactive: [1] 0.058 | [2] 0.02 | [3] -0.093 | [4] -0.036 | [5] -0.007 | [6] -0.096 | [7] -0.075 | [8] -0.018 | [9] -0.044 | [10] -0.021

PRKCD (UniProt Q05655)
inactive: [1] -0.006 | [2] -0.118 | [3] 0.057 | [4] 0.008 | [5] -0.041 | [6] -0.014 | [7] 0.012 | [8] 0.021 | [9] -0.005 | [10] 0.058

PGRMC1 (UniProt O00264)
inactive: [1] -0.009 | [2] -0.043 | [3] 0.019 | [4] 0.015 | [5] 0.008 | [6] 0.021 | [7] -0.045 | [8] 0.071 | [9] -0.017 | [10] -0.003

PCBP2 isoform 8 (UniProt Q15366)
inactive: [1] 0.078 | [2] 0.051 | [3] 0.016 | [4] 0.001 | [5] -0.05 | [6] -0.152 | [7] 0.054 | [8] -0.003 | [9] -0.018 | [10] -0.045

PHKA2 (UniProt P46019)
UniProt P46019, sequence (P46019 whole entry, looked up): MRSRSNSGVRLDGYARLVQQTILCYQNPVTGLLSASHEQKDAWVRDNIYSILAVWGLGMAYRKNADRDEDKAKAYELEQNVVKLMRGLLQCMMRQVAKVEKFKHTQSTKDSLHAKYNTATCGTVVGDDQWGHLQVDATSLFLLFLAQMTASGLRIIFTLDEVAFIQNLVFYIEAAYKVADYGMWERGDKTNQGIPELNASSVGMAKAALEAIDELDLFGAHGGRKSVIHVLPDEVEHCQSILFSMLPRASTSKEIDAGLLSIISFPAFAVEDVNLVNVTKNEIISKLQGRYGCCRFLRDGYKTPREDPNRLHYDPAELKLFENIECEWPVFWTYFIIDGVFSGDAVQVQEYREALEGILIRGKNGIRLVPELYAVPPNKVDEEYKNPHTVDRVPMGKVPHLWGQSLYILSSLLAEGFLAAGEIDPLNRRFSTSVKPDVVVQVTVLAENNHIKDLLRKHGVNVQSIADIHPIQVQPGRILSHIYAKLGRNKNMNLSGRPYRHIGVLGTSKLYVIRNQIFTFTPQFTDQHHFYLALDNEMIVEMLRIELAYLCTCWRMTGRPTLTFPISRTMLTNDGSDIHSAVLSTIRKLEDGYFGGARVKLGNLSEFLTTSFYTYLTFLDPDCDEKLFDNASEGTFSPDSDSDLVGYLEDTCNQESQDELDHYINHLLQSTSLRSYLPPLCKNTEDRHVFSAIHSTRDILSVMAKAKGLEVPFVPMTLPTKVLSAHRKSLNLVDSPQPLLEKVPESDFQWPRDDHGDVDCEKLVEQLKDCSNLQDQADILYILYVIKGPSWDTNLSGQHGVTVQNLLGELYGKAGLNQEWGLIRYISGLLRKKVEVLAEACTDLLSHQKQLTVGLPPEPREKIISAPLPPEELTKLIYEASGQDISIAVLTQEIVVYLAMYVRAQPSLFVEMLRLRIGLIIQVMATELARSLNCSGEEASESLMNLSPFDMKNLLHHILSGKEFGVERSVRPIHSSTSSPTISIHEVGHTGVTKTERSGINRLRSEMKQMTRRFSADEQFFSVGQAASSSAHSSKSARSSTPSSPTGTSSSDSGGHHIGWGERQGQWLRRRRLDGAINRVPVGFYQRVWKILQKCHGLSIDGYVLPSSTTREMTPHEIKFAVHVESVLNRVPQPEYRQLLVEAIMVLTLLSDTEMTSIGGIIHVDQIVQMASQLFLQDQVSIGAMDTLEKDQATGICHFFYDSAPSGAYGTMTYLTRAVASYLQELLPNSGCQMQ
inactive: [1] -0.065 | [2] 0.053 | [3] 0.072 | [4] 0.059 | [5] 0.021 | [6] 0.024 | [7] 0.009 | [8] -0.084 | [9] 0.002 | [10] -0.058

PRAME (UniProt P78395)
inactive: [1] 0.028 | [2] -0.012 | [3] 0.003 | [4] -0.086 | [5] -0.009 | [6] 0.017 | [7] -0.058 | [8] 0.011 | [9] 0 | [10] 0.018

PCF11 (UniProt O94913)
inactive: [1] 0.042 | [2] 0.012 | [3] 0.015 | [4] 0.02 | [5] -0.029 | [6] -0.045 | [7] 0.081 | [8] -0.018 | [9] -0.003 | [10] 0.006

PLIN2 (UniProt Q99541)
UniProt Q99541, sequence (Q99541 whole entry, looked up): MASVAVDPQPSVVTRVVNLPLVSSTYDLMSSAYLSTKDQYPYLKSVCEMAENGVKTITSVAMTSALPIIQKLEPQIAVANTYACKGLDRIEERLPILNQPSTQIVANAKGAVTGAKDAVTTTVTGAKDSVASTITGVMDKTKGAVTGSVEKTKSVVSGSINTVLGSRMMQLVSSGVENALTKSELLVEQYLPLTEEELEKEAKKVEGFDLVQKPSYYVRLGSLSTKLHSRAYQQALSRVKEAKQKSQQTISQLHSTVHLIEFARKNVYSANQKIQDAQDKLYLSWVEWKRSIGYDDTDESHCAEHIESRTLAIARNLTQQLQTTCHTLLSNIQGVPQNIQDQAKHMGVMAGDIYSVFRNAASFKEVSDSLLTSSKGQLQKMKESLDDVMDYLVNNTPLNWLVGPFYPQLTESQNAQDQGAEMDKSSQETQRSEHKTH
inactive: [1] 0.014 | [2] -0.01 | [3] 0.073 | [4] 0.033 | [5] 0.003 | [6] 0.048 | [7] 0.033 | [8] -0.181 | [9] 0.019 | [10] 0.007

PIK3C3 (UniProt Q8NEB9)
UniProt Q8NEB9, sequence (Q8NEB9 whole entry, looked up): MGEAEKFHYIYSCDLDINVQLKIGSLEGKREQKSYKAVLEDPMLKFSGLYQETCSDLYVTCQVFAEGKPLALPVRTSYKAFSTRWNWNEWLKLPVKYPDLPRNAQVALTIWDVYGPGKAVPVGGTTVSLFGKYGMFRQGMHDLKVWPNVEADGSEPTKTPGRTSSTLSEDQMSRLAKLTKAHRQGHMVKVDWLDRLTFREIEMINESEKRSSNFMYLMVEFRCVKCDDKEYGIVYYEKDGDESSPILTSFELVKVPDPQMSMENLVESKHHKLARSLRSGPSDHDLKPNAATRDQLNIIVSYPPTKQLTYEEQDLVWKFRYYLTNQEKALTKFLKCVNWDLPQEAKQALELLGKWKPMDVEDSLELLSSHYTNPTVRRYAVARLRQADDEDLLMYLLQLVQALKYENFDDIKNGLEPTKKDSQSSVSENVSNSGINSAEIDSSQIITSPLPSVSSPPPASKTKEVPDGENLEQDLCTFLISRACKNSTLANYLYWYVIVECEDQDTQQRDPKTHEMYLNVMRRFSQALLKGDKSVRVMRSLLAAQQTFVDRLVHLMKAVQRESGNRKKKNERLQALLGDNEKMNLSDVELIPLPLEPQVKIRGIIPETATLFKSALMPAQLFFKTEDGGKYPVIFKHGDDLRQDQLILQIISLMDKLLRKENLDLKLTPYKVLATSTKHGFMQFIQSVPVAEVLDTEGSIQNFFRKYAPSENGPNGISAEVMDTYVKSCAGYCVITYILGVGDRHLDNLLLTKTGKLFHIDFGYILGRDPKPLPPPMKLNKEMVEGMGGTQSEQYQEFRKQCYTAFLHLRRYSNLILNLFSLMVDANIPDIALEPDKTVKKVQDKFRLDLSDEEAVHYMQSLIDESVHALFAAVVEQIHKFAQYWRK
inactive: [1] 0.032 | [2] 0.019 | [3] -0.012 | [4] 0.098 | [5] -0.025 | [6] -0.075 | [7] -0.226 | [8] 0.121 | [9] 0.008 | [10] 0.007

PRKCA (UniProt P17252)
active: [10] 0.924
inactive: [1] 0.019 | [2] -0.016 | [3] 0.051 | [4] -0.186 | [5] -0.054 | [6] 0.004 | [7] 0.101 | [8] -0.207 | [9] -0.046

QKI (UniProt Q96PU8)
inactive: [1] -0.006 | [2] 0.024 | [3] -0.027 | [4] 0.087 | [5] -0.021 | [6] 0.001 | [7] -0.196 | [8] 0.107 | [9] 0.047 | [10] 0

PFKFB4 (UniProt Q16877)
inactive: [1] 0.021 | [2] 0.005 | [3] 0.087 | [4] 0.015 | [5] -0.068 | [6] -0.011 | [7] 0.014 | [8] 0.007 | [9] 0.077 | [10] 0.043

PPIE (UniProt Q9UNP9)
inactive: [1] 0.026 | [2] -0.043 | [3] -0.042 | [4] 0.044 | [5] 0.018 | [6] -0.003 | [8] 0.143 | [9] -0.01 | [10] 0.067
active: [7] -0.25

PRKD3 (UniProt O94806)
inactive: [1] -0.148 | [2] -0.057 | [3] 0.161 | [4] -0.25 | [5] -0.06 | [6] -0.143 | [8] 0.219 | [10] 0.086
active: [7] -0.876

PTS (UniProt Q03393)
inactive: [2] 0.044 | [3] 0.051 | [4] 0.054 | [5] 0.014 | [6] 0.02 | [7] -0.045 | [8] 0.01 | [9] 0.104 | [10] 0.057
active: [1] 0.33

PFDN2 (UniProt Q9UHV9)
inactive: [1] -0.049 | [2] 0 | [3] 0.064 | [4] -0.022 | [5] 0.029 | [6] 0.082 | [8] -0.049 | [9] 0.009 | [10] 0.039
active: [7] 0.471

POMP (UniProt Q9Y244)
inactive: [1] -0.022 | [2] 0.001 | [3] -0.034 | [4] 0.039 | [5] -0.007 | [6] -0.028 | [7] 0.065 | [8] -0.061 | [9] 0.056 | [10] -0.064

PPFIA2 (UniProt O75334)
inactive: [1] 0.062 | [2] -0.018 | [3] 0.054 | [4] 0.01 | [5] 0.02 | [6] -0.127 | [7] -0.255 | [8] 0.146 | [9] -0.016 | [10] -0.05

PPP2R5B (UniProt Q15173)
inactive: [1] -0.036 | [2] 0 | [3] -0.016 | [4] -0.057 | [5] 0.031 | [6] 0 | [7] -0.01 | [8] -0.079 | [9] 0.001 | [10] -0.074

PRKDC (UniProt P78527)
inactive: [1] 0.132 | [2] 0.014 | [3] -0.009 | [4] -0.058 | [5] -0.062 | [6] 0.063 | [7] -0.12 | [8] 0.097 | [9] -0.007 | [10] 0.048

PDPK1 (UniProt O15530)
UniProt O15530, sequence (O15530 whole entry, looked up): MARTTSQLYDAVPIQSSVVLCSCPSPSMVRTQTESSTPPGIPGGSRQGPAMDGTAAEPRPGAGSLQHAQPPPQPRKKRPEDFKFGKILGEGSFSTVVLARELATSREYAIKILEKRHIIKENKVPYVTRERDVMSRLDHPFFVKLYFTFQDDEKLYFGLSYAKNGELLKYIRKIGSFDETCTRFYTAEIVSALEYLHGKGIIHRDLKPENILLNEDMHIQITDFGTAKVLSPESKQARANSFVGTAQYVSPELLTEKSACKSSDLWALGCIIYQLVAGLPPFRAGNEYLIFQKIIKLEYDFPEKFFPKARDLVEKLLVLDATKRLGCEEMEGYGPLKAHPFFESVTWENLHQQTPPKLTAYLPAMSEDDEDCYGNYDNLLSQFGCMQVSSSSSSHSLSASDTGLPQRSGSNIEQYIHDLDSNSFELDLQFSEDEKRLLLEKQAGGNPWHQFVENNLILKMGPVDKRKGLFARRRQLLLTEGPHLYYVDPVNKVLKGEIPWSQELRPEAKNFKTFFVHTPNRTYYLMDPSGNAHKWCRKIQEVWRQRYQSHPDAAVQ
inactive: [1] -0.03 | [2] -0.002 | [3] -0.027 | [4] -0.06 | [5] -0.047 | [6] 0.012 | [7] 0.041 | [8] -0.017 | [9] -0.025 | [10] 0.133

PYCR2 (UniProt Q96C36)
inactive: [1] 0.004 | [2] -0.005 | [3] 0.006 | [4] 0.036 | [5] 0.016 | [6] -0.001 | [7] 0.099 | [8] 0.012 | [9] -0.012 | [10] -0.014
